Experimental findings from ChEMBL document CHEMBL1201862, “PubChem BioAssay data set” (2004) are described below.

The whole screen tested about 15,000 […], of which about 800 (5.3%) were called active. Rule as the data show it: active = GI50 up to about 1.1 µM and inactive = higher. Only a sample is shown. Results with a measured potency or affinity are listed apart.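 Growth conditions: 96-well plates. Treatment: test compound, 48 hours, 5 concentrations. Analysis: linear interpolation between bracketing concentrations; unreached endpoints set to highest concentration. GI50 is the concentration that inhibits growth by half.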

This assay concerns DMS-114. In words: NCI tumour cell line growth inhibition, 48 h.
Regarding “[Bis(aminomethyl)tetramethylenesilane]dichloropaltinum(II), CHEMBL2146205”, the GI50 is 5.89 µM. Under “[Bis(aminomethyl)diethylsilane]tetrachloroplatinum(IV), CHEMBL2146203” stands 2.23 µM; under “cis-Bis[[(trimethylsilyl)methyl]amino]tetrachloroplatinum(IV), CHEMBL2146191”, 4.09 µM; under “[Bis(aminomethyl)pentamethylenesilane]dichloropaltinum(II), CHEMBL2146202”, 4.01 µM. In the case of “[Bis(aminomethyl)dimethylsilane]dichloroplatinum (II), CHEMBL2146201”, the GI50 turned out to be 12 µM. For the substance “[Bis(aminomethyl)pentamethylenesilane]tetrachloropaltinum(IV), CHEMBL2146204”, the GI50 is 2 µM. Under “[Bis(aminomethyl)ethylmethylsilane]tetrachloroplatinum(IV), CHEMBL2146192” stands 1.17 µM. Consider “mu-(1,7-nanodiamine-N,N')bis-(cis-aminedichloroplatimum (II)), CHEMBL2146215”, for which the GI50 was 6.18 µM. The same measure for “[Bis(aminomethyl)dimethylsilane]tetrachloroplatinum(IV), CHEMBL2146190”: 1.38 µM; for “[Bis(aminomethyl)tetramethylenesilane]tetrachloropaltinum(IV), CHEMBL2146189”: 1.91 µM.
